# Assay outcomes deposited in PubChem by The Scripps Research Institute Molecular Screening Center.
# Rows were chosen to be rich in hits. Some 2.9% of all compounds tested hit in one or more screens of this group.
# PLC-gamma1 inh = PLC-gamma1 (human) inhibition, primary screen | P19174 | purified PLC-gamma1, fluorogenic substrate, fluorescence | inhibition, % at 12.2 µM | 370,000 tested, 0.84% active | AID 720700; in the data active means inhibition above about 9.5%
# ADAM10 inh = inhibitors of human ADAM10 | 370,000 tested, 0.62% active | O14672 | inhibition, % at 7 µM | AID 720582 | recombinant ADAM10, EDANS/DABCYL FRET peptide cleavage, 3 h;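 active means inhibition above a per-campaign cutoff equal to the mean of compounds falling between control-based bounds plus 3 SD, cut at about 20% in these data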;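 further: 0% = DMSO wells while the 100% control is not disclosed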
# PLC-beta3 inh = blocks human PLC-beta3 enzyme activity; Q01970; Purified PLC-beta3, fluorogenic substrate, fluorescence; inhibition, % at 12.2 µM; 370,000 tested, 0.18% active; in the data active means inhibition above about 11%;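 further: 0% = median of compound wells on plate and 100% = full blocker control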
# ADAM17 inh = inhibitors of human ADAM17. P78536. recombinant ADAM17, EDANS/DABCYL FRET peptide cleavage. inhibition, % at 6.95 µM. 370,000 tested, 0.83% active. AID 720648;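 active means inhibition above the mean of compounds lying between control limits plus 3 SD, set per campaign, cut at about 8.5% in these data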;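 further: 0% = DMSO-only wells as the low control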
# proKLK7 act = activators of human kallikrein-7 zymogen. AID 652039. P49862. purified proKLK7, EDANS-DABCYL substrate fluorescence; 100% is mature enzyme control, 0% vehicle. activation, % at 7 µM. 370,000 tested, 0.9% active;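 active means activation above the mean of all tested compounds plus 3 SD, computed per campaign excluding outliers beyond control limits, cut at about 13% in these data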
# Target sequence (P49862 whole entry, looked up): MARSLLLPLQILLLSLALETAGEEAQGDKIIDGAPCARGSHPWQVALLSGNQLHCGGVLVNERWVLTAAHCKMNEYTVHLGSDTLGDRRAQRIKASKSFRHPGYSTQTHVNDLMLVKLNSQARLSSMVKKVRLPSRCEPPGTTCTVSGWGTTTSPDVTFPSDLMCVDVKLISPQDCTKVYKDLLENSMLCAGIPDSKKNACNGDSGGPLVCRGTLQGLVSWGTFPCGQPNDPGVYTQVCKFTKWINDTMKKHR
# ADAM10 ctr = counter-screen for ADAM17 exosite inhibitors: inhibitors of human ADAM10; shares compounds with ADAM17 inh; recombinant ADAM10, EDANS/DABCYL FRET peptide cleavage, 3 h; inhibition, % at 6.95 µM; 2,900 tested, 47% active; AID 743256;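 active means mean inhibition over the triplicate runs exceeds the activity threshold set in the earlier primary screen, cut at about 20% in these data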;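 further: 0% = DMSO wells and 100% = marimastat wells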
# ADAM17 confirm = confirmation of inhibitors of human ADAM17 | AID 743257 | 2,900 tested, 65% active | inhibition, % at 6.95 µM | recombinant ADAM17, EDANS/DABCYL QFRET peptide cleavage | shares compounds with ADAM17 inh;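 active means mean inhibition across replicates above the hit cutoff set in the primary screen, cut at about 8.5% in these data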;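 further: 0% = DMSO wells and 100% = marimastat wells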
# The depositor's hits bear a star; . = no result shown.
SMILES,PLC-gamma1 inh,ADAM10 inh,PLC-beta3 inh,ADAM17 inh,proKLK7 act,ADAM10 ctr,ADAM17 confirm
Cc1ccc(C(=O)N2CCN(c3ccc(NC(=O)c4cccs4)cc3)CC2)cc1,0.8,0.9,-2.4,1.4,2.9,.,.
CC1=C(C(=O)OCc2ccc3c(c2)OCO3)C(c2ccc(F)cc2)NC(=O)N1 (stereo unspecified),-1.4,10.8,-0.9,-1.9,0.2,.,.
Cc1ccc(SCC(=O)OCC(=O)NCc2ccco2)cc1,5.7,-4.4,-4.4,9.2*,-0.2,7.7,4.0
Cc1cc(SCC(=O)c2ccc(O)c(O)c2)n2nc(C)c(-c3ccccc3)c2n1,-5.9,18.1,-59.1,9.9*,0.3,13.8,14.3*
Cc1ccc(SCc2cc(=O)c3c(=O)n(-c4ccccc4)[nH]c3[nH]2)cc1,5.0,2.1,-2.1,10.0*,0.4,21.6*,13.9*
COc1cc(/C=N/NC(=O)c2cc[n+]([O-])cc2)cc(OC)c1OC,2.9,-2.4,-4.1,-1.9,0.0,.,.
Cc1ccccc1-c1cc2nc(Oc3cccc4ccccc34)n(C)c(=O)c2s1,7.2,1.3,-0.7,9.2*,-0.7,14.9,9.5*
O=C(CCNS(=O)(=O)c1ccc(Cl)cc1)NCCc1ccccc1,-2.9,-10.3,-2.7,-4.2,-0.2,.,.
O=C(NC1CCCCN(Cc2cccc(C(F)(F)F)c2)C1=O)c1ccc(F)cc1 (stereo unspecified),0.1,-1.1,-2.7,0.1,0.1,.,.
COC(=O)[C@]12CCCCC=C1N(CCc1ccc(OC)c(OC)c1)C(=O)[C@H](CC(=O)NCc1cccc(C(F)(F)F)c1)C2,3.4,13.0,3.4,8.8*,1.0,24.2*,14.9*
COc1cccc(C(C)(O)c2nc(-c3csc4ccccc34)cs2)c1 (stereo unspecified),2.8,12.3,5.6,9.5*,-0.1,33.0*,16.1*
C#CCN(C[C@@H]1[C@@H](OC(=O)Nc2cccs2)[C@@H](OC(=O)Nc2cccs2)Cn2c(=O)n(CCCCCC)c(=O)n21)S(=O)(=O)c1ccc(C)cc1,-0.1,18.0,-1.2,10.5*,0.7,19.8,10.4*
Cc1ccc(COc2ccc(Br)cc2/C=N/O)cc1,-4.0,16.6,-3.1,8.8*,0.1,34.0*,16.7*
Cc1ccc(C)c(N2CCN(S(=O)(=O)c3ccc4c(c3)C(C)(C)C(=O)N4C)CC2)c1,1.1,-8.7,-4.2,6.6,0.5,.,.
O=C(Nc1ccc(Cl)c(Cl)c1)C1CCCN(c2nnc(-n3cccc3)s2)C1 (stereo unspecified),4.0,15.9,2.2,10.7*,0.4,30.4*,14.6*
NC(=O)[C@H]1CC2(CC(c3cccc(NC(=O)COc4ccc(Cl)cc4)c3)=NO2)CN1C(=O)CC(c1ccccc1)c1ccccc1 (stereo partly specified),0.9,35.4*,6.2,18.0*,0.1,37.3*,21.0*
O=C(N[C@@H](Cc1ccccc1)C(=O)OCC(=O)N1CCOCC1)c1cccs1,2.4,1.6,-6.0,-1.1,0.8,.,.
CCOc1ccc(CNC(=S)N/N=C/c2ccc(OC)c(OC)c2)cc1,0.8,10.1,-2.2,8.7*,0.1,14.5,14.6*
CCOC(=O)c1c(C)[nH]c(C(=O)OCC(=O)NCCc2ccc(OCC)c(OCC)c2)c1C,-1.8,2.5,0.5,0.0,0.1,.,.
CN1CCN(C(=O)/C=C\c2ccc(Cl)cc2)CC1,0.0,1.2,0.3,-0.9,-0.1,.,.
CCCCCC(=O)N1C[C@@H](n2cc(-c3ccc(F)cc3)nn2)[C@H](O)C[C@@H]1c1ccc(C)cc1,0.2,16.5,2.8,10.3*,0.3,16.8,9.9*
C=CCNC(=O)c1ccc(Cn2cc(C(F)(F)F)ccc2=O)cc1,0.0,3.8,1.4,-1.6,0.0,.,.
Cc1ccc(S(=O)(=O)N2CCC(C(=O)OC(C)C(=O)NCc3ccccc3)CC2)cc1C (stereo unspecified),4.6,14.6,-2.7,9.7*,0.5,7.3,7.3
Cc1ccc(N=C2NC(=O)/C(=C\c3ccsc3)S2)c(C)c1,-1.1,10.5,-6.7,8.8*,0.5,31.5*,19.6*
O=C(Nc1ccc(Nc2ccccc2)cc1)c1ccc(Cl)c([N+](=O)[O-])c1,3.2,16.7,-4.4,8.6*,0.7,27.7*,18.4*
SMILES,PLC-gamma1 inh,ADAM10 inh,PLC-beta3 inh,ADAM17 inh,proKLK7 act,ADAM10 ctr,ADAM17 confirm
COCCCNC(=S)N/N=C/c1ccc(N(C)C)cc1Cl,-61.3,-165.9,-105.9,-56.9,-8.6,.,.
CCc1ccc(C(=O)/C=C2\Sc3ccccc3NC2=O)cc1,0.6,15.6,0.0,8.8*,-0.2,10.9,10.9*
Nc1c2c(nc3ccccc13)CCCC2,-3.3,-3.4,0.3,-5.7,-0.1,.,.
O=c1c2ccc(Cl)cc2[nH]c(=S)n1Cc1cccnc1,1.4,-4.5,-1.1,-0.9,0.0,.,.
O=C(O)c1ccccc1NS(=O)(=O)c1ccc2c3c(cccc13)C(=O)N2,-12.8,-7.6,-18.4,-4.2,-0.2,.,.
COC(=O)[C@]12C[C@H](CC(=O)NCCCCc3ccccc3)C(=O)N(Cc3ccco3)C1=C[C@H](C(C)(C)C)O[C@@H]2C,1.3,19.0,-1.5,9.3*,0.1,27.3*,14.9*
O=C(CN1C(=O)NC(c2ccccc2)(c2ccccc2)C1=O)N1CCCCC1,-1.4,-4.3,-0.2,-0.6,0.1,.,.
O=C(NCCc1ccccc1)c1ccc([N+](=O)[O-])cc1,3.6,2.5,1.9,7.0,0.4,.,.
O=C(O)CC(c1ccccc1)n1cccc1 (stereo unspecified),-2.5,-7.8,-1.4,-7.2,-0.2,.,.
COc1ccc(OC)c(NC(=O)C2CC(C)=C(C)CC2C(=O)O)c1 (stereo unspecified),7.2,18.8,8.8,10.8*,-0.6,-8.9,-1.3
O=C(NCCSc1ccccc1)c1ccc(Br)cc1,4.8,-2.2,0.4,-6.1,0.5,.,.
CC1CCN(CC(=O)N2c3ccccc3CC2C)CC1 (stereo unspecified),-0.4,5.5,-2.4,-3.2,0.4,.,.
Cc1ccc(NC2=C(Cl)C(=O)OC2OC(=O)c2ccc(C)cc2)cc1 (stereo unspecified),-6.2,1.8,-5.4,9.0*,0.7,17.3,12.1*
CNc1cccc(-c2ccc(C(=O)N3CCOCC3)cc2)n1,-302.3,-85.6,-410.4,-23.1,3.5,.,.
O=C(c1ccc(Cl)c(S(=O)(=O)N2CCCCC2)c1)N1CCCCC1,2.5,-17.3,2.2,-0.5,0.5,.,.
